Screening data as filed in PubChem BioAssay.
SARS PLpro yeast – SARS-CoV PLP inhibition in yeast; S. cerevisiae expressing SARS-CoV PLpro, growth rescue; Potency, µM (highest dose often 32.9 µM), without a hit: at the highest dose activity, positive = growth rescue, usual class: activators; actives 0.19% (n = 330,000); AID 485353; calls by dose curve; note: potency is the fitted concentration of half-maximal effect; 0% is about no effect; nearly all actives have a fitted effect of over 55% in size
Cycloheximide cs – counter-screen hit for Shiga toxin inhibitors, cycloheximide. cell reporter, cycloheximide protein synthesis inhibition counterscreen. max response, %. actives 12% (n = 300,000); in the data active = max response mostly above about 13%, no sharp cut-off; inactive = mostly below about 14%; note: read at 38.3 µM for the half of the compounds with a filed dose; 0% is about no effect
Pf growth 48h – inhibits P. falciparum growth in the first generation, 48 h; actives 5.9% (n = 310,000); P. falciparum luciferase growth in erythrocytes, 48 h; Potency, µM (top dose mostly 28.7 µM), without a hit: at the highest dose activity change, negative = inhibition, actives largely listed as inhibitors; note: potency is the fitted concentration of half-maximal effect; % is set by controls: 0 for no effect and ±100 for the full control effect
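Compounds are pin-transferred into medium, infected erythrocytes (2% hematocrit, 0.1% parasitemia final) are added, and plates sit one parasite generation at 37 C in 5% CO2. Detection reagent is then added and luminescence measured.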
NS1 inh – inhibitors of influenza NS1 protein function; Potency, µM (series often up to 46.1 µM), for inactives: at the highest dose activity, positive = more growth; actives 0.4% (n = 270,000); AID 2326; calls by dose curve; note: potency is the fitted concentration of half-maximal effect; actives are rising curves; nearly all actives have a fitted effect of over 50% in size
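OD600 was taken as the measure of yeast growth restored by compound in an NS1-expressing S. cerevisiae strain. Cells had been washed out of glucose medium and diluted 1:100 into galactose -URA medium, pH 6.0.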
Shiga inhibitor – Shiga toxin inhibition | inhibition, % at 38.7 µM | Vero cells, Shiga toxin protein synthesis inhibition reporter | actives 9.2% (n = 290,000); in the data active = inhibition mostly above about 28%, no sharp cut-off; inactive = mostly below about 43%; note: 0% is about no effect
Pf growth 96h – P. falciparum growth inhibition at 96 hour, primary screen for plastid delayed-death inhibitors; P. falciparum luciferase reporter growth, 96 h; Potency, µM (highest dose often 28.7 µM), for the others: at the highest dose activity change, negative = inhibition, most hits filed as inhibitors; actives 6.9% (n = 320,000); note: potency is the fitted concentration of half-maximal effect; % is set by controls: 0 for no effect and ±100 for the full control effect
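Parasite growth measured via integrated firefly luciferase reporter in P. falciparum. Infected erythrocytes at 2% hematocrit, 0.05% parasitemia final were treated 96 hours at 37 C under 5% CO2, and luminescence was read.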
Active calls of the source: *; ? = inconclusive; / = no result given. Only some compounds are listed: those with a hit (about 21% of all), similar ones and a draw of the others. Unless noted, calls come from the whole dose curve; as a rule, active = well fitted inhibition curve with a large enough effect; inconclusive = small, poorly fitted or top-dose-only effect, or another doubt; inactive = no such curve, though single readings can be large or run the other way.

SMILES	SARS PLpro yeast	Cycloheximide cs	Pf growth 48h	NS1 inh	Shiga inhibitor	Pf growth 96h
NC(=O)C(c1ccc(Cl)cc1Cl)c1ncc(C(F)(F)F)cc1Cl (centres undefined)	-4%	-4	24%	19%	-10	22%
C=CCOCCn1[nH]c2ccccc2c1=O	-11%	/	?	/	/	32%
Cn1cc(Br)c(C(=O)Nc2ncc(Br)s2)n1	1%	36*	85%	1%	41	36%
c1cnc(N2CCN(c3ncnc4c3oc3ccccc34)CC2)nc1	0%	-2	33%	-16%	11	/
Cc1cccc(CCNC(=O)C2CCCN(c3ncnc4c3nc3n4CCCCC3)C2)c1 (centres undefined)	3%	-3	?	-13%	10	12µM*
O=C(Nc1cccc(C(F)(F)F)c1)/C(=C/c1ccco1)NC(=O)c1cccs1	1%	-2	-19%	-9%	-16	3%
CC1CCCN(c2ccc3nc4ccccc4c(=O)n3n2)C1 (centres undefined)	-10%	2	138%	/	13	?
CC(C)NC(=O)CCCN1C(=O)c2ccccc2Sc2ncccc21	1%	-1	12%	-2%	-6	0.26µM*
Clc1cc(Cl)c2nc(N3CCCCC3)sc2c1	0%	34*	126%	-5%	72*	0%
CCCC(c1nnnn1CC1CCCO1)N1CCN(c2cc(Cl)ccc2C)CC1 (centres undefined)	-12%	-3	13µM*	-57%	2	-1%
COc1cccc(OCc2cc(C(=O)NCc3ccccn3)no2)c1	-1%	62*	18%	2%	70*	61%
CS/C(=N\S(=O)(=O)c1cccs1)NC(=O)CSc1nc2ccccc2s1	-1%	2	/	-5%	8	6.6µM*
CCOC(=O)NC(=O)c1cn(Nc2ccccc2C(F)(F)F)c(=O)[nH]c1=O	2%	4	8%	0%	-9	21%
CCc1ccc(-c2cc(C)no2)cc1S(=O)(=O)N1CCN(C(=O)c2ccco2)CC1	-2%	9	?	-19%	-1	9.3µM*
COCCn1c(C)cc(C(=O)CSc2nc3ccccc3c(=O)[nH]2)c1C	8%	53*	10%	6%	92*	0.29µM*
Oc1csc(Cc2nc(-c3ccc(-c4ccccc4)cc3)cs2)n1	-4%	27*	61%	6%	53*	4%
CC(C)OCCCNC(=O)COc1ccc2oc3c(c2c1)CCCC3	-11%	7	-19%	-36%	26	4.1µM*
COc1cc2c(cc1OC)-c1cc(Nc3ccccc3Br)nc(=O)n1CC2	0%	17*	?	-8%	-1	?
O=C(COc1ccc2c(c1)CCC2)N1CCc2ccccc21	0%	43*	/	-20%	98*	-17%
Cc1cccc(C(=O)Nc2ccc(C(=O)N3CCCCC3C)cc2)c1 (centres undefined)	0%	24*	?	-35%	30	-15%
Cc1ccc(-c2nc3ccccc3s2)cc1S(=O)(=O)N1CCOCC1	12%	-3	/	-1%	3	?
O=C(c1cccc([N+](=O)[O-])c1)c1ccc2[nH]c(=O)[nH]c2c1	4%	-7	20%	4%	-5	26%
CC(C)(C)c1ccc(-c2nc(N)nc(N)n2)cc1	-1%	33*	115%	-9%	26	124%
Cc1ccc(NS(=O)(=O)c2ccc(C(=O)Nc3nncs3)cc2)cc1	-7%	/	/	/	/	/
NC(=O)c1cccnc1Oc1ccc(Cl)cc1Cl	-1%	2	39%	1%	8	22%
O=C(NCc1cccnc1)c1ccc(Cn2c(=S)[nH]c3ccc(Br)cc3c2=O)cc1	-1%	10	?	/	13	?
CCOc1cc(/C=N/N=C(/N)c2nonc2N)cc(Br)c1OCc1ccc(Cl)cc1	2%	15	?	-1%	2	/
O=C1N=c2ccccc2=C1c1sc(=S)n(CC2CCCO2)c1O (centres undefined)	3%	-5	/	1%	-14	8%
Cn1nc(-c2ccccc2)cc1NC(=O)CCCC(=O)O	0%	1	-2%	1%	4	40%
O=C(O)C[C@@H]1C(=O)O[C@@H]2C(COC(=O)c3cc(O)c(O)c(O)c3)O[C@@H](OC(=O)c3cc(O)c(O)c(O)c3)[C@@H](OC(=O)c3cc(O)c(O)c4c3[C@H]1[C@H](O)C(=O)O4)[C@H]2OC(=O)c1cc(O)c(O)c(O)c1 (some centres undefined)	1.4µM*	-3	3.3µM*	-6%	-4	2.9µM*
